# ALOX12 inh – blocks human arachidonate 12S-lipoxygenase. P18054. purified 12hLO, xylenol orange hydroperoxide absorbance. Potency, µM (highest dose often 108 µM), inactives show top-dose activity change, negative = inhibition, usual class: inhibitors. hit rate 1.1% among 580,000. AID 1671190
#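 Hydroperoxide product was detected by ferrous iron/xylenol orange as the 573 to 405 nm absorbance ratio. Arachidonic acid at 40 uM (final) was turned over for 30 min at room temperature by 150 nM human 12hLO, pH 7.0 Hepes buffer, after 15 min compound preincubation.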
# VP16 counter – inhibits Gal4-VP16 luciferase reporter, ROR gamma counter-screen. Drosophila S2 Gal4-VP16 UAS-luciferase, luminescence, 20 h. Potency, µM (doses to about 53.6 µM), for inactives: at the top dose activity, negative = inhibition, usual class: inhibitors. hit rate 3.5% among 310,000;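 also: Gal4-VP16 expression switched on by copper sulfate through the metallothionein promoter; nearly all actives have a fitted effect of over 50% in size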
# ELG1 DNA repair – ELG1-dependent DNA repair inhibition | HEK293T ELG1-luciferase reporter, luminescence, 16 h; DNA damage induced by 5-fluorouridine | Potency, µM (top dose mostly 46.1 µM), for inactives: at the top dose activity change, negative = inhibition, hits mostly inhibitors | hit rate 2.3% among 330,000; also: nearly all actives have a fitted effect of over 55% in size
#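 Reporter activity after DNA damage by 5-fluorouridine is monitored. Compound-treated cells incubate 16 hr at 37 °C, then ONE-Glo is added for 30 min before luminescence reading.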
# TDP1 cell CPT – growth inhibition of DT40 Tdp1-/-;hTDP1 cells with camptothecin (screen for TDP1 inhibitors) | Potency, µM (doses to about 46.2 µM), inactives show at the top dose activity change, negative = growth inhibition, actives largely listed as inhibitors | hit rate 12% among 420,000 | chicken DT40 Tdp1-/-;hTDP1 cells + 20 nM CPT, ATP luminescence, 48 h; also: nearly all actives have a fitted effect of over 55% in size
#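 Cell growth measured by CellTiter-Glo luminescence after a minimum 48 h, 37 C compound exposure with 20 nM CPT in Tdp1-knockout DT40 cells stably expressing hTDP1, seeded 400/well; qHTS titration format.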
# DT40 TDP1 no CPT – qHTS for Inhibitors of human tyrosyl-DNA phosphodiesterase 1 (TDP1): qHTS in cells in absence of CPT; Potency, µM (titrated, usually from 46.2 µM), inactives show at the highest dose activity change, negative = growth inhibition, actives largely listed as inhibitors; DT40 Tdp1-/- hTDP1 cells, no CPT, ATP luminescence, 48 h; hit rate 15% among 420,000; also: nearly all actives have a fitted effect of over 55% in size
#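 Chicken DT40 Tdp1-/- cells stably complemented with human TDP1 were seeded at 400 cells/well with DMSO in place of 20 nM camptothecin. After compound pinning, cells grew at least 48 hr at 37 °C; viability read by CellTiter-Glo luminescence.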
# RORgamma inh – blocks mouse ROR gamma transcriptional activity; AID 2551; Potency, µM (doses to about 53.6 µM), inactives show at the highest dose activity change, negative = inhibition, most hits filed as inhibitors; hit rate 5.4% among 310,000; Drosophila S2 Gal4-RORgamma UAS-luciferase reporter, 20 h; also: nearly all actives have a fitted effect of over 60% in size
# Target sequence (P51450 whole entry, looked up, the tested form may be a part): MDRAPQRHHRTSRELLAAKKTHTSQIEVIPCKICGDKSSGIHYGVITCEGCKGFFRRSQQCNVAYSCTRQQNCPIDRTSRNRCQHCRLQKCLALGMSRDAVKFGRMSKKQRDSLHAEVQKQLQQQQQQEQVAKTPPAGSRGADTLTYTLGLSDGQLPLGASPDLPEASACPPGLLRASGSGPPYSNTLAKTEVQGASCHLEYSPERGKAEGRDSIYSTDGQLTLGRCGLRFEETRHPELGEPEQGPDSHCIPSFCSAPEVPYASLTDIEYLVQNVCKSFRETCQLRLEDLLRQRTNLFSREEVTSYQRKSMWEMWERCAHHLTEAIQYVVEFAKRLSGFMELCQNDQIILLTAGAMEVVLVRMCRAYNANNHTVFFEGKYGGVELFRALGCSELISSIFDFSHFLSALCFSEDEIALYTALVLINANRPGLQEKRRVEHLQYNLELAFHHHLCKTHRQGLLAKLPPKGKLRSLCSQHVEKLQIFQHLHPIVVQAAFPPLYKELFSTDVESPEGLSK
#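 Luminescence from a UAS-regulated Photinus luciferase reporter in stably transfected Drosophila Schneider cells is measured; decreased signal marks ROR gamma inhibition. Fusion expression is induced by 700 uM copper sulfate for 20 hr.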
# Starred values were filed as active, the others as inactive; ? = inconclusive; . = not tested or not shown; [ ] = dose if it differs, or a comment. Sampled rows, rich in hits. Any-hit rate of the full collection: about 15%. Calls follow the shape of the dose curve; as a rule, active = well fitted curve in the direction sought with a large enough effect; inconclusive = small, poorly fitted or top-dose-only effect, or another doubt; inactive = no such curve, though single readings can be large; an effect the other way counts as inactive or inconclusive. % is scaled to controls: 0 for no effect and ±100 for the full control effect; potency is read from the fitted curve at half-maximal effect.
SMILES,ALOX12 inh,VP16 counter,ELG1 DNA repair,TDP1 cell CPT,DT40 TDP1 no CPT,RORgamma inh
Cc1ccccc1CS(=O)(=O)Cc1ccc(C(=O)NCc2ccc(F)cc2)o1,-6%,.,.,?,16µM*,.
Cc1c(C(=O)OCc2ccccc2)sc(=S)n1C,2%,.,.,.,.,.
COCCN(CCOC)c1nc(-c2ccccc2)nc2ccccc12,0%,-11%,26µM*,?,?,?
C=C(C)CSc1nc2sc3c(c2c(=O)n1C1CCCCC1)CCN(C)C3,-15%,5%,?,5.8µM*,6.5µM*,-12%
COc1ccc(CNc2cccc(C(=O)O)c2C)c(OC)c1,-3%,.,.,.,.,.
N#C[C@@H]1N(Cc2ccccc2)C(=O)[C@H]2CC3C=CC21O3 (stereo partly drawn),-5%,.,11%,?,?,.
Cc1c(C#N)c(O)n(CCO)c(=O)c1N=Nc1ccc(S(N)(=O)=O)cc1,?,4%,-11%,-29%,9%,0%
Cc1ccc(C(=O)/C=C/Nc2ccc3c(c2)OCO3)cc1,?,-49%,?,-1%,4%,?
CNC(=S)N(Cc1ccc(Cl)cc1)Cc1cccs1,59%,7%,-4%,?,16µM*,-17%
COCOc1cccc(CN2CCC(C)(Oc3cccc(OC)c3)C2)c1 (stereo not drawn),-6%,.,.,18µM*,?,.
O=C(c1ccccc1F)N1CCN(C(=O)c2cc(Br)ccc2Cl)CC1,48%,.,.,.,.,.
COCC1CN(S(=O)(=O)c2ccc(C#N)cc2)CC12CCNCC2 (stereo not drawn),40%,.,.,.,.,.
COc1ccc(CCNS(=O)(=O)c2ccc(N3CCCCS3(=O)=O)cc2)cc1OC,-12%,.,.,?,21µM*,.
CCOC(=O)c1ccc(Oc2c(C)oc3cc(OS(C)(=O)=O)ccc3c2=O)cc1,-11%,-3%,?,16µM*,16µM*,?
OC(c1ccc(Cl)c(F)c1)c1ncc(-c2ccc(Oc3ccccc3)cc2)[nH]1 (stereo not drawn),?,.,.,23µM*,?,.
CCCN(CCC)S(=O)(=O)c1ccc(C(=O)O)cc1,-20%,-22%,-2%,10%,19%,-25%
O=C(CNc1cccc(F)c1)Nc1cccc(S(=O)(=O)N2CCCCC2)c1,-29%,.,?,13%,-10%,.
COc1cccc(OC)c1C(=O)NC(=S)Nc1ccc2c(c1)OCCO2,?,-15%,?,-2%,?,13µM*
CC12CCC(=O)C=C1C(O)CC1C2CCC2(C)C1CCC2(O)C(=O)CO (stereo not drawn),-5%,.,.,?,-18%,.
COCCn1c(C)cnc1CCNS(=O)(=O)c1ccccc1,22%,.,.,.,.,.
CCC(=O)Oc1ccc2c(=O)c(Oc3cccc(OC)c3)c(C(F)(F)F)oc2c1,-6%,.,.,.,.,.
Cn1nc(C(=O)Nc2ccc(Br)cc2F)c2ccccc2c1=O,28%,.,.,.,.,.
O=C(C1CCCN(S(=O)(=O)c2cccc3nonc23)C1)N1CCN(c2ccccc2)CC1 (stereo not drawn),-15%,-8%,?,?,22µM*,3%
C[n+]1ccc(C(c2c[nH]c3ccccc23)c2cc[n+](C)c3ccccc23)c2ccccc21,.,.,.,0.56µM*,0.56µM*,.
CCc1ccccc1N/C=C(\C#N)c1nc(-c2ccc(C)cc2)cs1,1%,.,.,.,.,.
SMILES,ALOX12 inh,VP16 counter,ELG1 DNA repair,TDP1 cell CPT,DT40 TDP1 no CPT,RORgamma inh
CCc1cccc(C)c1NS(=O)(=O)c1c(C(=O)N2CCCCCC2)c(C)n(C)c1C,-6%,.,.,?,?,.
O=C(C1CCC(CNc2nc(=S)[nH]c3ccccc23)CC1)N1CCN(c2ccc(F)cc2)CC1 (stereo not drawn),-19%,1%,23µM*,2.6µM*,4.6µM*,?
CC(C)Cc1nc(N2CCOCC2)c(C#N)c2c1CCCC2,-13%,.,.,.,.,.
O=C(Cn1ncc2c3ccccc3n(Cc3ccccc3F)c2c1=O)NCCCc1ccccc1,-17%,.,.,?,18µM*,.
Cn1cc(C(=O)N2CCC3(CC2)NCCc2c3[nH]c3ccccc23)cn1,10%,.,.,.,.,.
O=C(CCc1cn(Cc2ccc(F)cc2)c2ccccc12)NCCc1ccc(Cl)cc1,0%,.,.,?,18µM*,.
COc1ccc(-c2csc(Nc3ccccc3)n2)cc1,?,2%,?,?,?,-22%
O=C(NCC1CCCO1)c1cc2c([nH]c3ccccc32)c(-c2cccc(Br)c2)n1 (stereo not drawn),24%,3%,?,2.6µM*,2.9µM*,?
Cc1cc(C(F)(F)F)n(-c2nc(C(=O)N/N=C/c3ccc(F)cc3)cs2)n1,0%,0%,-11%,16µM*,?,-27%
COc1ccc(CN(C2CCCCC2C)S(=O)(=O)c2ccc(S(=O)(=O)N(C)C)cc2)cc1OC (stereo not drawn),-21%,-6%,?,16µM*,21µM*,13%
O=C(Nc1ccc(Br)cc1)Nc1ccccc1F,-1%,-9%,?,15µM*,15µM*,?
COc1ccc(Nc2nc(N3CCCCC3)c3ccccc3n2)cc1,28µM*,7.1µM*,-1%,18µM*,18µM*,18µM*
Cc1ccc(NC(=O)CN(C)C(=O)COc2ccccc2-c2ccccc2)cc1,-19%,.,?,-29%,15µM*,.
CCN(CC)c1ccc(N=Cc2c(C)[nH]c3ccccc23)cc1,?,?,-25%,6.5µM*,9.2µM*,-23%
CCOC(=O)c1ccc(-c2ccc(/C=C(\C#N)C(=O)N3CCOCC3)o2)cc1,-3%,.,.,.,.,.
COc1ccc(C(=O)NCCn2cc(SCC(=O)Nc3cccc(C)c3)c3ccccc32)cc1,-6%,.,.,16µM*,?,.
O=C1N/C(=C/c2cccn2-c2ccc(F)cc2)C(=O)N1Cc1ccccc1,3%,-3%,?,?,-18%,-4%
CCCCn1c(CN2CCN(c3cccc(Cl)c3)CC2)nc2c1c(=O)n(C)c(=O)n2C,-14%,-11%,?,7.3µM*,6.5µM*,5%
